Measured potencies and affinities stand elsewhere. A number with no mark means an inactive call.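 How the source made its calls: active means fitted half-maximal concentration for loss of cell signal no higher than twice the top valid tested concentration; inconclusive means flat curve at 30 to 70% inhibition, or poor fit; inactive means flat within 30%, signal rise, or potency above limit.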

This assay in a line: MDA-MB-231 cell growth inhibition, dose response, cytotoxicity control for RAD54 inhibitor project, CellTiter-Glo luminescence, cherry-pick (AID 651692).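 Further: 0% = median of sample compound wells and -100% = staurosporine control wells; more negative values mean stronger loss of viable cell signal.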 As to conditions: MDA-MB-231 viability, 24 h; series mostly up to 26 µM; activity change, negative = growth inhibition: at the top concentration.
Take `CC(C)NC1CCC(Nc2ccnc3cc(Cl)ccc23)CC1` (centres undefined): the “activity change, negative = growth inhibition” value was 2.57%.

As to `CNC(C)C#Cc1ccc2oc3cccc(OC)c3c(=O)c2c1` (centres undefined), the “activity change, negative = growth inhibition” value is 3.46%.

With `OC1CCCN(Cc2c3ccccc3cc3ccccc23)C1` (centres undefined), the “activity change, negative = growth inhibition” value was 7.86%.

Regarding `Oc1cccc(Nc2c3ccccc3nc3ccccc23)c1`, the “activity change, negative = growth inhibition” value is -0.751%.

Turning to `COc1ccc(C(=O)Nc2cc(C)c(NC(=O)c3ccccc3OC)cn2)cc1`, the “activity change, negative = growth inhibition” value is -4.12%.

`Cc1ccc(-c2nc(NCCN(C)C)c3ccccc3n2)cc1`: the “activity change, negative = growth inhibition” value was 1.78%.

As to `Cc1cccn2c(=O)c3cc(C(=O)NCCc4ccccc4)c(=N)n(CCCn4ccnc4)c3nc12`, the “activity change, negative = growth inhibition” value is -4.6%.

Take `Cc1cccn2c(=O)c3cc(C(=O)NCC4CCCO4)c(=N)n(C4CCCCC4)c3nc12` (centres undefined): the “activity change, negative = growth inhibition” value is 9.09%.

Consider `Cc1cccc2c1-c1sc(C(=O)NCCCN3CCCC(C)C3)cc1CO2` (centres undefined), for which the “activity change, negative = growth inhibition” value was -13.9%.

For `CCCCN(CC)CCCNC(=O)c1cc2c(=O)n(C)c3ccccc3c2n1C`, the “activity change, negative = growth inhibition” value was -6.97%.

For `Cc1ccc(OCC(=O)Nc2cccc(-c3nnc(-c4ccccc4)o3)c2)c(C)c1`, the “activity change, negative = growth inhibition” value is -3.67%.

`CC(=O)Nc1cc(-c2cccc(C(=O)NCCN(C)C)c2)cn2c(-c3ccccc3)cnc12`: the “activity change, negative = growth inhibition” value was -4.39%.

As to `Cc1ccc(S(=O)(=O)CCSc2ccc(C(F)(F)F)cn2)cc1`, the “activity change, negative = growth inhibition” value is 4.89%.

For `CCN(CC)CCN(C(=O)C1=COCCO1)c1nc2c(OC)ccc(OC)c2s1`, the “activity change, negative = growth inhibition” value is 6.87%.

Consider `Cc1cccn2c(=O)c3cc(C(=O)NCc4ccccc4)c(=N)n(CCCN4CCOCC4)c3nc12`, for which the “activity change, negative = growth inhibition” value is 0.872%.

Consider `CN1CCN(c2nc(-c3cccs3)nc3ccccc23)CC1`, for which the “activity change, negative = growth inhibition” value is 1.82%.

For the compound `CCOc1ccc2[nH]c3c(NCCN(C)C)ncnc3c2c1`, the “activity change, negative = growth inhibition” value is -4.38%.

Turning to `CN1CCN(c2nc(-c3ccccn3)nc3ccccc23)CC1`, the “activity change, negative = growth inhibition” value was 2.71%.

Take `Cc1nc2nc(C)c(C)nc2nc1C`: the “activity change, negative = growth inhibition” value was 4.2%.

In the case of `CCOc1ccc2nc(C)cc(Nc3ccc4c(c3)OCCO4)c2c1`, the “activity change, negative = growth inhibition” value is -23.8%.

As for `CN(C)CCN(C(=O)CN1C(=O)c2ccccc2C1=O)c1nc2cc3c(cc2s1)OCCO3`, the “activity change, negative = growth inhibition” value was -2.76%.

Turning to `CCN(CC)CCCNC(=O)c1cc2c(=O)n(C)c3ccccc3c2n1C`, the “activity change, negative = growth inhibition” value is -6.68%.

In the case of `O=C(Nc1ccccc1)c1cc(S(=O)(=O)N2CCOCC2)cs1`, the “activity change, negative = growth inhibition” value was 11.1%.

In the case of `CCN(CC)CC(O)c1ccc2ccc3ccc(O)cc3c2c1` (centres undefined), the “activity change, negative = growth inhibition” value was -4.8%.

Turning to `CN(C)CCNC(=O)c1cccc(-c2cnc3c(NC=O)cc(-c4ccc(F)cc4)cn23)c1`, the “activity change, negative = growth inhibition” value is -17.3%.

On to `CCN1CCN(c2cc(C)c3cc(NC(=S)NCCCN4CCc5ccccc5C4)ccc3n2)CC1`, for which the “activity change, negative = growth inhibition” value is -3.87%.

Take `CCN(CC)CCCNC(=O)c1ccc2c3n(nc2c1)-c1ccc(Cl)cc1CO3`: the “activity change, negative = growth inhibition” value is 9.21%.

For the compound `COc1cccc(-c2cc3nc(NCCCN(C)C)n(C)c(=O)c3s2)c1`, the “activity change, negative = growth inhibition” value was -0.818%.

On to `CCOc1cc2[nH]c(=O)n(Cc3ccc(C(=O)NCCCN4CCC(C)CC4)cc3)c(=O)c2cc1OCC`, for which the “activity change, negative = growth inhibition” value is 8.84%.

Take `NC1CCN(c2c(F)cc3c(=O)c(C(=O)O)cn(C4CC4)c3c2Cl)C1` (centres undefined): the “activity change, negative = growth inhibition” value is 16%.

With `Cc1cc(-c2cc(NC=O)c3ncc(-c4cccc(C(=O)NCCN(C)C)c4)n3c2)cc(C)c1O`, the “activity change, negative = growth inhibition” value is -22.2%.

With `CC1CCN(CCCNC(=O)c2cc3c(Cl)nc4ccccc4c3s2)CC1`, the “activity change, negative = growth inhibition” value was -10.9%.

Regarding `CCOC(=O)c1cnc2c(C)cccc2c1NCCCN1CCOCC1`, the “activity change, negative = growth inhibition” value is 0.77%.

Regarding `CCN1CCN(C(=S)Nc2ccc3nc(N4CCN(C)CC4)cc(C)c3c2)CC1`, the “activity change, negative = growth inhibition” value is -0.729%.

For the compound `Cc1ccc2nc3c(c(Nc4ccc(O)cc4)c2c1)CCC3`, the “activity change, negative = growth inhibition” value is -3.8%.

With `O=C(Nc1ccc(Nc2ccncc2)cc1)c1ccc(Nc2ccnc3ccc([N+](=O)[O-])cc23)cc1`, the “activity change, negative = growth inhibition” value was 2.9%.

In the case of `CCN(CC)CCNC(=O)c1cc2cc3ccc(OC)cc3nc2o1`, the “activity change, negative = growth inhibition” value is 4.55%.

On to `CCNC(=O)c1cc2c(=O)n3cccc(C)c3nc2n(CCc2ccccc2)c1=N`, for which the “activity change, negative = growth inhibition” value is -8.42%.

For `CC(=O)Nc1cc(-c2ccc(N3CCN(C)CC3)cc2)cn2c(-c3cccc(C(C)=O)c3)cnc12`, the “activity change, negative = growth inhibition” value is -11%.

The record behind these values is PubChem BioAssay AID651692 (Broad Institute, 2012).
